# PubChem BioAssay
# Entries with a potency or affinity are not part of this list. A number with no mark means an inactive call.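 Rule for the calls: active = signal drop whose fitted half-maximal concentration is at most twice the top valid dose, in every test run; inconclusive = mixed calls across runs, poor fit, or flat 30 to 70% inhibition; inactive = wrong direction, flat within 30%, or potency beyond limit.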
# Test: cytotoxicity in PAX8-dependent RMG-1 cells, dose response, cell-based, cherry-pick (AID 687029);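 note: cells exposed to compound for 96 hours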
# Conditions: RMG-1 viability, CellTiterGlo ATP luminescence, 96 h; series mostly up to 35 µM; activity change, negative = inhibition: at the top concentration
row,SMILES,"activity change, negative = inhibition"
1,COc1ccc(S(=O)(=O)Nc2ccc3c(c2)C(=O)N([C@@H](C)CO)C[C@@H](C)[C@H](CN(C)Cc2ccc(C(F)(F)F)cc2)OCCCC[C@H](C)O3)cc1,34.6%
2,COc1cccc(C#Cc2ccc([C@H]3[C@@H](CO)N(C(=O)C4CCCCC4)[C@H]3C#N)cc2)c1,27.6%
3,C[C@H](CO)N1C[C@H](C)[C@@H](CN(C)Cc2ccc(C(F)(F)F)cc2)OCCCC[C@H](C)Oc2ccc(NS(=O)(=O)c3ccc(F)cc3)cc2C1=O,16.9%
4,Cc1ccc(S(=O)(=O)Nc2ccc3c(c2)C(=O)N([C@H](C)CO)C[C@@H](C)[C@@H](CN(C)Cc2ccc(C(F)(F)F)cc2)OCCCC[C@H](C)O3)cc1,10.6%
5,COc1ccc(S(=O)(=O)N(C)C[C@@H]2OCCCC[C@H](C)Oc3ccc(NS(=O)(=O)c4ccc(Cl)cc4)cc3C(=O)N([C@H](C)CO)C[C@@H]2C)cc1,32.5%
6,C[C@@H]1CCCCO[C@@H](CN(C)S(=O)(=O)c2ccccc2)[C@H](C)CN([C@H](C)CO)C(=O)c2cc(NC(=O)Nc3ccc(C(F)(F)F)cc3)ccc2O1,22.8%
7,C[C@@H]1CN([C@H](C)CO)C(=O)c2cc(NS(=O)(=O)c3ccccc3)ccc2O[C@@H](C)CCCCO[C@H]1CN(C)Cc1ccc(C(F)(F)F)cc1,9.1%
8,COc1ccccc1C#Cc1ccc([C@H]2[C@H](C#N)N(C(=O)C3CC3)[C@H]2CO)cc1,12.5%
9,C[C@H](CO)N1C[C@H](C)[C@@H](CN(C)Cc2ccc(C(F)(F)F)cc2)Oc2ccc(NS(=O)(=O)c3ccc(Cl)cc3)cc2CC1=O,19.3%
10,N#C[C@H]1[C@H](c2ccc(C#Cc3ccccc3F)cc2)[C@H](CO)N1C(=O)C1CCC1,11.3%
11,COc1ccccc1S(=O)(=O)N(C)C[C@H]1Oc2cc(C#CCC3CCCC3)ccc2S(=O)(=O)N([C@@H](C)CO)C[C@H]1C,28%
12,COc1ccccc1C#Cc1ccc([C@H]2[C@H](C#N)N(C(=O)C3CCC3)[C@H]2CO)cc1,18.4%
13,C[C@@H]1CN([C@@H](C)CO)S(=O)(=O)c2ccc(C#Cc3ccccc3F)cc2O[C@H]1CN(C)C(=O)Cc1ccccc1,18.5%
14,COc1ccc(S(=O)(=O)Nc2ccc3c(c2)C(=O)N([C@H](C)CO)C[C@H](C)[C@@H](CN(C)S(=O)(=O)c2ccc(Cl)cc2)OCCCC[C@H](C)O3)cc1,6.14%
15,COc1ccc(CN(C)C[C@@H]2OCCCC[C@H](C)Oc3ccc(NC(=O)Nc4ccc(C(F)(F)F)cc4)cc3C(=O)N([C@@H](C)CO)C[C@H]2C)cc1,-2.45%
16,NS(=O)(=O)c1ccc(CCN2C(=O)/C(=C\c3ccc(Cl)cc3)SC2=S)cc1,52.8%
17,O=C(C[C@@H]1C[C@@H]2c3cc(NS(=O)(=O)c4ccc(F)cc4)ccc3O[C@@H]2[C@@H](CO)O1)NCc1ccc(Oc2ccccc2)cc1,34.1%
18,C[C@H](CO)N1C[C@H](C)[C@H](CN(C)Cc2ccc3c(c2)OCO3)OCCCC[C@H](C)Oc2ccc(NC(=O)Nc3ccc(C(F)(F)F)cc3)cc2C1=O,0.34%
19,N#C[C@@H]1[C@@H](c2ccc(C#Cc3ccccc3F)cc2)[C@H](CO)N1C(=O)C1CCCCC1,31.2% [at 30 µM]
20,O=C(C[C@H]1C[C@@H]2c3cc(NS(=O)(=O)c4ccc(F)cc4)ccc3O[C@@H]2[C@@H](CO)O1)N1CCc2ccccc2C1,23.3%
21,O=C1CN(S(=O)(=O)Cc2ccccc2)C[C@H]2[C@H](c3ccc(C#Cc4ccc(F)cc4)cc3)[C@H](CO)N12,27.1%
22,CCCC#Cc1ccc([C@H]2[C@@H](C#N)N(C(=O)C3CCCCC3)[C@H]2CO)cc1,26.5%
23,C[C@H]1CCCCO[C@H](CN(C)S(=O)(=O)c2ccccc2)[C@@H](C)CN([C@@H](C)CO)C(=O)c2cc(NS(=O)(=O)c3ccc(Cl)cc3)ccc2O1,18.5%
24,C[C@H](CO)N1C[C@H](C)[C@H](CN(C)Cc2ccc(C(=O)Nc3ccccc3N)cc2)Oc2ccc(N(C)C)cc2C1=O,29.3%
25,COc1cccc(C#Cc2ccc([C@H]3[C@@H](CO)N(C(=O)c4ccccn4)[C@H]3C#N)cc2)c1,22.1%
26,CCCCCCCCn1c2c(c(=N)c3c1CCC3)CCCC2,-3.08%
27,Oc1c(Cl)cc(Cl)c(Cl)c1Cc1c(O)c(Cl)cc(Cl)c1Cl,17%
28,COc1cccc(-c2ccc(C3[C@@H]4CN(C(=O)C5CC5)C[C@H]3N4)cc2)c1 (some centres undefined),2.52%
29,Cc1ccc(S(=O)(=O)Nc2ccc3c(c2)C(=O)N([C@H](C)CO)C[C@@H](C)[C@H](CN(C)Cc2ccc(C(F)(F)F)cc2)OCCCC[C@H](C)O3)cc1,8.96%
